Source: PubChem
A selection: hits, their analogues and other compounds. The true share with any hit is near 3%.
TRb SRC2 PPI: disrupts binding of human TR beta to SRC2; P10828; TRbeta-SRC2 peptide binding, fluorescence polarization; receptor liganded with 1 µM T3; Potency, µM (doses to about 106 µM), most hits filed as inhibitors; hit rate 0.065% among 280,000; AID 1469; also: nearly all actives have a fitted effect of over 50% in size
Target sequence (P10828 whole entry, looked up): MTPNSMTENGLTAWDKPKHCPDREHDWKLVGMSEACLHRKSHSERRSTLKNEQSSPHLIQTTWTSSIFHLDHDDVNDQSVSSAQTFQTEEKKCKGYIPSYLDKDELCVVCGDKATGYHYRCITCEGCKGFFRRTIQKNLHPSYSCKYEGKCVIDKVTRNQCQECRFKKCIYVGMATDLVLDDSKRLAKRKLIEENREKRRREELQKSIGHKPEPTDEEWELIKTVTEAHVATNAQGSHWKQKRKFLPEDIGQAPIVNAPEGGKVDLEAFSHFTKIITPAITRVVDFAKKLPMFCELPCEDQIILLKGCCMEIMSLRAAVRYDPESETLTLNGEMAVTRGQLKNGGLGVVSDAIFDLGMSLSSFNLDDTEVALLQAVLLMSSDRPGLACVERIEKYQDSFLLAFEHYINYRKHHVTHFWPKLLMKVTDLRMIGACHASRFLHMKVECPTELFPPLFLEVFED
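Read-out is fluorescence polarization (555 nm excitation, 632 nm emission) of a Texas Red SRC2 coactivator peptide; loss of signal reflects blocked binding to human TRb ligand-binding domain in the presence of 1 uM T3.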
Tau ThT inhib: blocks human tau fibril formation measured by thioflavin T; Potency, µM (doses to about 57.4 µM), most hits filed as inhibitors; recombinant tau K18 P301L, heparin-induced fibrillization, ThT fluorescence; P10636; hit rate 2.1% among 270,000; also: nearly all actives have a fitted effect of over 55% in size
Target sequence (P10636 561-689 P618L limits assumed): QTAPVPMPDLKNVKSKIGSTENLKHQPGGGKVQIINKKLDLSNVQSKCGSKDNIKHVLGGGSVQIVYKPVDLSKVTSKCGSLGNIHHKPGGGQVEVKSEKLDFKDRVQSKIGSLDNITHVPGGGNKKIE
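Aggregation was driven by heparin (20 uM final) acting on recombinant tau […] bearing P301L in 100 mM sodium acetate pH 7; fibrils were detected with Thioflavin T.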
TR SRC2 fluor cs: counter-screen for TRb-SRC2 inhibitors: fluorescence interference | hit rate 0.29% among 280,000 | TRb/SRC2 Texas Red total fluorescence interference | Potency, µM (highest dose often 106 µM); active = well fitted curve in either direction with a large enough effect; inconclusive = small, poorly fitted or top-dose-only effect
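Human TRb ligand-binding domain at 0.6 uM with 20 nM Texas Red SRC2 peptide in Tris buffer containing 1 uM T3 and 5% DMSO, incubated with compound 5 h at ambient temperature. Total fluorescence (555/632 nm) calculated as parallel + 2 × perpendicular.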
Tau fluor counter: counter-screen for tau fibril formation inhibitors; Potency, µM (doses to about 57.7 µM); hit rate 0.93% among 280,000; tau K18 P301L (four-repeat tau fragment) Alexa594 fluorescence, heparin fibrillization; also: nearly all actives have a fitted effect of over 55% in size
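Human K18 P301L tau (15 uM unlabeled plus 0.24 uM Alexa 594-labeled, final) in 100 mM sodium acetate pH 7 was mixed with compound and 20 uM heparin and incubated 6 hr at 37 C.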
Tau fibril FP: tau fibrillization inhibition (FP); P10636; K18 P301L tau heparin fibrillization, Alexa594 FP, 6 h; Potency, µM (highest dose often 57.7 µM), usual class: inhibitors; hit rate 0.39% among 280,000; also: nearly all actives have a fitted effect of over 55% in size
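Human K18 P301L fragment (15 uM unlabeled plus 0.24 uM Alexa 594-labeled) in 100 mM sodium acetate pH 7 with compound, aggregation induced by 20 uM heparin for 6 hr at 37 C. ThT (30 uM) added for 1 hr, then Alexa 594 FP read.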
Of the large screens only hits and unclear results are named; the others gave an inactive call; [ ] = another dose, or the depositor's remark. Unless noted, calls follow the shape of the dose curve; as a rule, active = well fitted curve in the direction sought with a large enough effect; inconclusive = small, poorly fitted or top-dose-only effect, or another doubt; inactive = no such curve, though single readings can be large; an effect the other way counts as inactive or inconclusive.

COc1ccc2[nH]c(C)c(CCN(Cc3cccs3)C(=S)Nc3cccc(F)c3)c2c1	Tau ThT inhib inconclusive, Tau fluor counter 10µM[quencher]
O=C(Nc1ccccc1NC(=O)NC1CCCCC1)NC1CCCCC1	none
C[C@H]1Cc2c(-c3ccccc3)nc3c(c2CO1)CN(C(=O)c1cccnc1)CC3	none
COc1ccc(Cl)cc1Nc1nc(-c2sc(NC(=O)CC(C)C)nc2C)cs1	Tau ThT inhib inconclusive, Tau fluor counter inconclusive
Cn1c(O)c(N=Nc2ccc(F)cc2)c2ccccc21	Tau ThT inhib 12.6µM
Cc1ccc(O)c(-c2ccnc3cc(-c4ccc(Cl)cc4)nn23)c1	Tau fluor counter inconclusive, Tau fibril FP 32µM
COC(=O)NC(c1ccc2ccccc2c1)C(C(C)=O)C(=O)OC (stereo unspecified)	none
CCc1nn2c(=O)cc(COc3ccc(/C=C4\C(=N)N5N=C(C)SC5=NC4=O)cc3)nc2s1	Tau ThT inhib 12.6µM
Cc1cccc(NC(=O)C(NS(=O)(=O)c2ccc3c(c2)oc(=O)n3C)C(C)C)c1 (stereo unspecified)	none
Cc1cc(O)c(C=Nc2cccc(Cl)c2)c(=O)o1	TRb SRC2 PPI inconclusive, Tau ThT inhib inconclusive, TR SRC2 fluor cs 45µM[fluorescent]
CO[C@H]1COC(=O)[C@@H](CCSC)NC(=O)C/C=C\[C@@H](C)COC(=O)[C@@H](OCc2ccccc2)/C=C\[C@@H]1C	none
O=S(=O)(Nc1ccc(S(=O)(=O)Nc2ccccc2)cc1)c1ccccc1	none
O=C(N/N=C/c1ccc(O)c(O)c1O)/C(=C/c1ccc([N+](=O)[O-])cc1)NC(=O)c1ccccc1	Tau ThT inhib 3.55µM, Tau fluor counter inconclusive, Tau fibril FP 8.91µM
Cc1cccc(NC(=O)CN2C(=O)C3(SCC(=O)N3c3ccccc3)c3ccccc32)c1 (stereo unspecified)	none
CCOc1ccc(CNC(=O)C2Cc3ccccc3N2C(=O)CC)cc1 (stereo unspecified)	none
COc1cc(NS(=O)(=O)c2ccc3[nH]c4c(c3c2)CCCCCC4)cc(OC)c1	Tau fluor counter 8.9µM[quencher]
O=C(CCNC(=O)c1ccccc1)N=Nc1c(O)[nH]c2ccccc12	none
O=C(Nc1ccc(F)cc1Cl)C1Cc2ccccc2N1C(=O)c1ccccc1 (stereo unspecified)	none
CCOC(=O)c1c(Nc2ccc(Cl)cc2)sc(/C=C2\C=Nc3ccccc32)c1O	Tau ThT inhib inconclusive, Tau fluor counter inconclusive, Tau fibril FP inconclusive
Cc1nn2c(C)c(C(=O)NC(C)c3ccccc3)cnc2c1-c1ccc(F)cc1 (stereo unspecified)	none
Cc1ccc(-c2[nH]c3ccccc3c2C(C[N+](=O)[O-])c2ccco2)cc1 (stereo unspecified)	Tau ThT inhib inconclusive, Tau fluor counter 13µM[quencher]
CC(C)CCNC(=O)CN1C(=O)CSc2ccc(S(=O)(=O)N3CCC(C)CC3)cc21	none
Nc1ccc2nc(-c3ccccc3)[nH]c2c1	Tau ThT inhib inconclusive
CCOC(=O)c1sc2cc([N+](=O)[O-])cc(SCCO)c2c1N	Tau ThT inhib 2.24µM
Cc1ccc(C)c(NC(=O)C(c2ccccc2)N2Cc3ccccc3C2=O)c1 (stereo unspecified)	TR SRC2 fluor cs 100µM[quencher]
c1cncc(CNc2nc(-c3ccoc3)nc3ccccc23)c1	Tau ThT inhib 28.2µM, Tau fluor counter inconclusive, Tau fibril FP inconclusive
Nc1[nH]ncc1N=Nc1ccc(Cl)cc1	Tau ThT inhib 10µM, Tau fluor counter inconclusive
N#Cc1ccccc1CN1C(=O)c2ccccc2Sc2ccc(C(=O)OCc3ccco3)cc21	TR SRC2 fluor cs inconclusive
Cc1ccc(/C=C/C(=O)N2CCC(c3nc4ccccc4o3)CC2)cc1	TR SRC2 fluor cs inconclusive
COc1cc(NC(=O)N2CCC(CN3CCOCC3)CC2)cc(OC)c1OC	none
COC(=O)C(C)Oc1ccc(Oc2ncc(C(F)(F)F)cc2Cl)cc1 (stereo unspecified)	none (no result: Tau ThT inhib, Tau fluor counter, Tau fibril FP)
CNc1sc(C(=O)c2ccc(F)cc2)c(N)c1-c1nc2ccccc2s1	Tau ThT inhib 16µM, Tau fluor counter inconclusive
CCN(c1ccccc1)S(=O)(=O)c1nnc(NC(=O)c2ccco2)s1	Tau ThT inhib inconclusive
CCOc1ccc(CCNC(=O)c2ccc3c(c2)N(Cc2ccccc2)C(=O)c2ccccc2S3=O)cc1OCC (stereo unspecified)	none
N#Cc1cc2c(OCC(O)CN3CCN(C(c4ccccc4)c4ccccc4)CC3)cccc2[nH]1 (stereo unspecified)	Tau fluor counter inconclusive, Tau fibril FP 28µM
CCOC(=O)N1CCN(c2ncnc3c2[nH]c2ccc(OC)cc23)CC1	Tau ThT inhib 8.9µM
COC(=O)C(C)n1nnc2sc(-c3ccccc3)cc2c1=O (stereo unspecified)	Tau ThT inhib inconclusive
COc1cccc(/C=C2/SC(=S)N(CC(=O)Nc3nnc(C)s3)C2=O)c1	Tau ThT inhib 1.3µM, Tau fluor counter inconclusive, Tau fibril FP inconclusive
CCCCS(=O)(=O)N1C2=NC(C(=O)OC)=C(C(=O)OC)[C@@H]3N(C)c4ccccc4[C@]23C[C@H]1C(=O)OC	none
COc1ccc(NC(=O)c2cccnc2Nc2ccccc2)cc1	Tau fluor counter 16µM[quencher]
N#CSCC(=O)c1cccc2ccccc12	Tau ThT inhib 25µM, Tau fibril FP inconclusive
CN1CCC2(CCN3CCc4c(oc5ccccc45)C3C2)N(C)C1=O (stereo unspecified)	none
CCOc1ccc(N=C2NC(=O)S/C2=C\c2ccc(N(C)C)cc2)cc1	Tau ThT inhib 1.1µM, Tau fluor counter inconclusive
Nc1ccc2oc(-c3ccc4nc[nH]c4c3)nc2c1	Tau ThT inhib 14µM, Tau fluor counter inconclusive
CC(=O)Nc1sc(N/N=C\c2ccco2)nc1-c1cccs1	Tau ThT inhib 16µM, Tau fluor counter inconclusive, Tau fibril FP inconclusive
CSc1nc(/C=C2\C=Nc3ccccc32)c(O)n1C	Tau ThT inhib 11µM, Tau fluor counter inconclusive
Cc1ccc(NC(=O)CN2C(=O)c3cccnc3Oc3ccc(Cl)cc32)cc1	TR SRC2 fluor cs 17.8µM[quencher], Tau fibril FP inconclusive
CCCCC(CC)C(=O)OCCOCCOCCOC(=O)C(CC)CCCC (stereo unspecified)	none (no result: Tau ThT inhib, Tau fluor counter, Tau fibril FP)
CN1/C(=C\C(=S)NC(=O)c2ccccc2Cl)C(C)(C)c2ccccc21	Tau ThT inhib 11µM
Cc1cc([N+](=O)[O-])nn1CCCC(=O)Nc1cc(Oc2ccccc2)cc([N+](=O)[O-])c1	Tau fluor counter 10µM[quencher]
